PubChem BioAssay (NCATS)
Inconclusive results are not listed. A call without a number means that no potency is given here. A number with no mark means an inactive call. Calls of active or inactive are those of the source. Calls come from the whole dose curve; as a rule, active = well fitted curve in the direction sought with a large enough effect; inconclusive = small, poorly fitted or top-dose-only effect, or another doubt; inactive = no such curve, though single readings can be large; an effect the other way counts as inactive or inconclusive.

Legend:
HEK293 = test: Cytotoxic Profiling of Annotated Libraries Using Quantitative High-Throughput Screening (AID 1296008); conditions: Five cell lines viability, CellTiter-Glo ATP luminescence, 48-72 h; max response: hits give low values; note: nearly all actives have a fitted effect of over 60% in size; note: potency is the fitted concentration of half-maximal effect
How it was run: (§1)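 Compounds were pin-transferred onto cells and incubated 48 or 72 hr at 37 degree Celsius, 95% humidity. CellTiter-Glo was added, plates sat 10 min at room temperature, then ATP-coupled luminescence was imaged as the viability read-out.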

HaCat = test: as above; conditions: Five cell lines viability, CellTiter-Glo ATP luminescence, 48-72 h; max response: hits give low values
How it was run: as §1

KB-3-1 = test: as above; conditions: Five cell lines viability, CellTiter-Glo ATP luminescence, 48-72 h; max response: hits give low values
How it was run: as §1

NIH3T3 = test: as above; conditions: Five cell lines viability, CellTiter-Glo ATP luminescence, 48-72 h; max response: hits give low values
How it was run: as §1

C33A = test: Primary qHTS to identify gynecologic anti-cancer compounds using libraries of approved drugs and bioactive compounds (AID 1345084); conditions: Gynecologic cancer cell panel viability, ATPlite luminescence, 48 h; series mostly up to 57.5 µM; note: nearly all actives have a fitted effect of over 55% in size
How it was run: (§2)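 Cell viability after 48 h drug treatment, ATPlite luminescence readout; five doses.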

CAOV3 = test: as above; conditions: Gynecologic cancer cell panel viability, ATPlite luminescence, 48 h; series mostly up to 57.5 µM
How it was run: as §2

CASKI = test: as above; conditions: Gynecologic cancer cell panel viability, ATPlite luminescence, 48 h; series mostly up to 57.5 µM
How it was run: as §2

Es-2 = test: as above; conditions: Gynecologic cancer cell panel viability, ATPlite luminescence, 48 h; series mostly up to 57.5 µM
How it was run: as §2

HeLa = test: as above; conditions: Gynecologic cancer cell panel viability, ATPlite luminescence, 48 h; series mostly up to 57.5 µM
How it was run: as §2

Hek293T = test: as above; conditions: Gynecologic cancer cell panel viability, ATPlite luminescence, 48 h, control line for the selectivity index; series mostly up to 57.5 µM
How it was run: as §2

JEG-3 = test: as above; conditions: Gynecologic cancer cell panel viability, ATPlite luminescence, 48 h; series mostly up to 57.5 µM
How it was run: as §2

## CC(=O)c1ccc2c(c1)C(O)C(C(C)(C)O)O2 (stereo not drawn)
HEK293
  max response: -3.07%
HaCat
  max response: 1.04%
KB-3-1
  outcome: inactive
NIH3T3
  max response: -18%
C33A
  Potency: inactive
CAOV3
  Potency: inactive
CASKI
  Potency: inactive
Es-2
  Potency: inactive
HeLa
  Potency: inactive
Hek293T
  Potency: inactive
JEG-3
  Potency: inactive

## CC(C)CC(=O)O[C@@H]1OC=C(CO[C@@H]2O[C@H](CO)[C@@H](O)[C@H](O)[C@H]2O)[C@H]2[C@@H]3O[C@H]3[C@@](O)(CO)[C@@H]12
HEK293
  max response: -8.14%
HaCat
  max response: 1.46%
KB-3-1
  max response: 6.77%
NIH3T3
  max response: 2.35%
C33A
  Potency: inactive
CAOV3
  Potency: inactive
CASKI
  Potency: inactive
Es-2
  Potency: inactive
HeLa
  Potency: inactive
Hek293T
  Potency: inactive
JEG-3
  Potency: inactive

## COC(=O)c1cc(OC)c(O[C@@H]2O[C@@H](C)[C@H](O)[C@@H](O)[C@H]2O)c(OC)c1
HEK293
  max response: -6.73%
HaCat
  max response: -17.1%
KB-3-1
  max response: 4.85%
NIH3T3
  max response: 2.7%
C33A
  Potency: inactive
CAOV3
  Potency: inactive
CASKI
  Potency: inactive
Es-2
  Potency: inactive
HeLa
  Potency: inactive
Hek293T
  Potency: inactive
JEG-3
  Potency: inactive

## OC[C@H]1O[C@@H](OCCc2ccc(O)cc2)[C@H](O[C@@H]2OC[C@](O)(CO)[C@H]2O)[C@@H](O)[C@@H]1O
HEK293
  max response: 0.652%
HaCat
  max response: 1.3%
KB-3-1
  max response: 8.69%
NIH3T3
  max response: -3.47%
C33A
  Potency: inactive
CAOV3
  Potency: inactive
CASKI
  Potency: inactive
Es-2
  Potency: inactive
HeLa
  Potency: inactive
Hek293T
  Potency: inactive
JEG-3
  Potency: inactive

## C[C@@H]1N[C@H]2N(C1=O)c1ccccc1[C@@]2(O)C[C@@H]1C(=O)N[C@@H](C)c2nc3ccccc3c(=O)n21
HEK293
  max response: -21.5%
HaCat
  max response: 1.5%
KB-3-1
  outcome: inactive
NIH3T3
  max response: -0.438%
C33A
  Potency: inactive
CAOV3
  Potency: inactive
CASKI
  Potency: inactive
Es-2
  Potency: inactive
HeLa
  Potency: inactive
Hek293T
  Potency: inactive
JEG-3
  Potency: inactive

## C/C1=C\[C@H]2OC(=O)[C@@H](C)[C@@H]2CC/C(C(=O)O)=C/CC1
HEK293
  max response: -16.7%
HaCat
  max response: -0.286%
KB-3-1
  max response: -0.178%
NIH3T3
  max response: -2.73%
C33A
  Potency: inactive
CAOV3
  Potency: inactive
CASKI
  Potency: inactive
Es-2
  Potency: inactive
HeLa
  Potency: inactive
Hek293T
  Potency: inactive
JEG-3
  Potency: inactive

## C/C=C1\[C@H](O[C@@H]2O[C@H](CO)[C@@H](O)[C@H](O)[C@H]2O)OC=C(C(=O)OC)[C@H]1CC(=O)O
HEK293
  max response: 3.99%
HaCat
  max response: -13.1%
KB-3-1
  max response: -0.621%
NIH3T3
  max response: -1.8%
C33A
  Potency: inactive
CAOV3
  Potency: inactive
CASKI
  Potency: inactive
Es-2
  Potency: inactive
HeLa
  Potency: inactive
Hek293T
  Potency: inactive
JEG-3
  Potency: inactive

## CCCN1CCN(c2ccc(C(=O)NC3(C(=O)NCC#N)CCCCC3)cc2)CC1
HEK293
  max response: -5.14%
HaCat
  max response: -5.96%
KB-3-1
  max response: -7.48%
NIH3T3
  max response: 1.62%
C33A
  Potency: inactive
CAOV3
  Potency: inactive
CASKI
  Potency: inactive
Es-2
  Potency: inactive
HeLa
  Potency: inactive
Hek293T
  Potency: inactive
JEG-3
  Potency: inactive

## CC[C@H]1OC(=O)[C@](C)(F)C(=O)[C@H](C)[C@@H](O[C@@H]2O[C@H](C)C[C@H](N(C)C)[C@H]2O)[C@](C)(OC)C[C@@H](C)C(=O)[C@@H](C)[C@H]2N(CCCCn3cc(-c4cccc(N)c4)nn3)C(=O)O[C@]12C
HEK293
  Potency: 1460 nM (active)
HaCat
  max response: -5.51%
KB-3-1
  max response: -12.6%
NIH3T3
  max response: 1.26%
C33A
  Potency: inactive
CAOV3
  Potency: inactive
CASKI
  Potency: inactive
Es-2
  Potency: inactive
HeLa
  Potency: inactive
Hek293T
  Potency: inactive
JEG-3
  Potency: inactive

## C[C@]12C=C[C@@]3(CCC4[C@](C)(CO)CCC[C@@]4(C)C3CC1)C2 (stereo partly drawn)
HEK293
  max response: -17.4%
HaCat
  max response: -20.7%
KB-3-1
  max response: 4.11%
NIH3T3
  max response: -6.89%
C33A
  Potency: inactive
CAOV3
  Potency: inactive
CASKI
  Potency: inactive
Es-2
  Potency: inactive
HeLa
  Potency: inactive
Hek293T
  Potency: inactive
JEG-3
  Potency: inactive

## CC1=CC(=O)CC(C)(CO)C1(O)/C=C/C(C)O[C@@H]1O[C@H](CO)[C@@H](O)[C@H](O)[C@H]1O (stereo partly drawn)
HEK293
  max response: -1.52%
HaCat
  max response: 2.49%
KB-3-1
  max response: -2.84%
NIH3T3
  max response: -3.42%
C33A
  Potency: inactive
CAOV3
  Potency: inactive
CASKI
  Potency: inactive
Es-2
  Potency: inactive
HeLa
  Potency: inactive
Hek293T
  Potency: inactive
JEG-3
  Potency: inactive

## C[C@@H]1O[C@@H](O[C@H]2[C@H](O[C@H]3[C@H](O)[C@@H](C(=O)O)O[C@@H](O[C@H]4CC[C@@]5(C)C(CC[C@]6(C)C5CC[C@]57OC[C@@]8(CCC(C)(C)CC85)[C@H](O)C[C@]76C)C4(C)C)[C@@H]3O[C@@H]3O[C@H](CO)[C@@H](O[C@@H]4OC[C@@H](O)[C@H](O)[C@H]4O)[C@H](O)[C@H]3O)O[C@H](CO)[C@H](O)[C@@H]2O)[C@H](O)[C@H](O)[C@H]1O (stereo partly drawn)
HEK293
  max response: -0.169%
HaCat
  max response: 1.4%
KB-3-1
  outcome: inactive
NIH3T3
  max response: 2.61%
C33A
  activity change, negative = cytotoxicity: -0.321% [at 6.55 µM]
CAOV3
  activity change, negative = cytotoxicity: 1.86% [at 6.55 µM]
CASKI
  activity change, negative = cytotoxicity: 3.57% [at 6.55 µM]
Es-2
  activity change, negative = cytotoxicity: -2.01% [at 6.55 µM]
HeLa
  activity change, negative = cytotoxicity: 1.31% [at 6.55 µM]
Hek293T
  activity change, negative = cytotoxicity: 4.69% [at 6.55 µM]
JEG-3
  activity change, negative = cytotoxicity: 1.85% [at 6.55 µM]

## CC1=C(C(=O)O)/C(=C\CO[C@@H]2O[C@H](CO)[C@@H](O)[C@H](O)[C@H]2O)C(OC(=O)/C=C/c2ccc(O)cc2)C1 (stereo partly drawn)
HEK293
  max response: 0.858%
HaCat
  max response: -26%
KB-3-1
  max response: 8.61%
NIH3T3
  max response: -19.1%
C33A
  Potency: inactive
CAOV3
  Potency: inactive
CASKI
  Potency: inactive
Es-2
  Potency: inactive
HeLa
  Potency: inactive
Hek293T
  Potency: inactive
JEG-3
  Potency: inactive
